Laboratory results: the supplement of paper PMC12669032

Columns and labels:
Assay in all cases: growth AUC relative to DMSO control (median of replicates) (fraction); higher = more growth (less inhibition), active = hit call of the paper
Settings in all cases: 20 µM; 24 h;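 active = AUC reduced over 20% with Padj below 0.05 in at least 2 of 3 replicates; inactive = otherwise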
Coprococcus comes = system: Coprococcus comes
Outline: (§1)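 Starting at OD600 0.05, gut bacterial monocultures in mGAM were grown anaerobically at 37 °C with 20 µM compound (1% DMSO) under pierced gas-permeable seals. OD600 was read every hour for 24 h, and the lowest OD of each curve was set to 0. Area under the growth curve was normalised to the plate median of solvent-only wells, or to row and column medians on the industrial chemical plate, and the median of three biological replicates grown on separate days is given.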

Escherichia coli ED1a = system: Escherichia coli ED1a
Outline: as §1

Escherichia coli IAI1 = system: Escherichia coli IAI1
Outline: as §1

Eubacterium rectale = system: Eubacterium rectale
Outline: as §1

[1] = system: Fusobacterium nucleatum subsp. animalis
Outline: as §1

Lactobacillus gasseri = system: Lactobacillus gasseri
Outline: as §1

Lactobacillus paracasei = system: Lactobacillus paracasei
Outline: as §1

Odoribacter splanchnicus = system: Odoribacter splanchnicus
Outline: as §1

[2] = system: Parabacteroides distasonis
Outline: as §1

Parabacteroides merdae = system: Parabacteroides merdae
Outline: as §1

Roseburia intestinalis = system: Roseburia intestinalis
Outline: as §1

Streptococcus salivarius = system: Streptococcus salivarius
Outline: as §1

Measured: growth AUC

CCOC(=O)CC(SP(=O)(OC)OC)C(=O)OCC (stereo not drawn)
inactive: Coprococcus comes 1 | Escherichia coli ED1a 0.97 | Escherichia coli IAI1 0.976 | Eubacterium rectale 1.09 | [1] 0.893 | Lactobacillus gasseri 0.883 | Lactobacillus paracasei 0.973 | Odoribacter splanchnicus 0.913 | [2] 0.902 | Parabacteroides merdae 0.975 | Roseburia intestinalis 0.997 | Streptococcus salivarius 1.01

CCCSP(=S)(OCC)Oc1ccc(Cl)cc1Cl (stereo not drawn)
inactive: Coprococcus comes 1 | Escherichia coli ED1a 1.05 | Escherichia coli IAI1 1.01 | Eubacterium rectale 1.04 | [1] 1.11 | Lactobacillus gasseri 1.01 | Lactobacillus paracasei 0.984 | Odoribacter splanchnicus 0.778 | [2] 0.984 | Parabacteroides merdae 1.01 | Roseburia intestinalis 1.08 | Streptococcus salivarius 0.973

CC1=C(C(=O)Nc2ccccc2)S(=O)(=O)CCO1
inactive: Coprococcus comes 0.986 | Escherichia coli ED1a 1.02 | Escherichia coli IAI1 0.994 | Eubacterium rectale 0.985 | [1] 0.959 | Lactobacillus gasseri 0.998 | Lactobacillus paracasei 0.981 | Odoribacter splanchnicus 0.962 | [2] 0.975 | Parabacteroides merdae 1 | Roseburia intestinalis 0.989 | Streptococcus salivarius 0.979

CCOC(=O)OC1=C(c2cc(C)ccc2C)C(=O)NC12CCC(OC)CC2 (stereo not drawn)
inactive: Coprococcus comes 0.998 | Escherichia coli ED1a 1.01 | Escherichia coli IAI1 0.983 | Eubacterium rectale 1.01 | [1] 0.965 | Lactobacillus gasseri 0.993 | Lactobacillus paracasei 0.992 | Odoribacter splanchnicus 0.969 | [2] 0.981 | Parabacteroides merdae 1.03 | Roseburia intestinalis 0.995 | Streptococcus salivarius 0.987

O=C(O)C(F)(F)C(F)(F)C(F)(F)C(F)(F)C(F)(F)C(F)(F)C(F)(F)C(F)(F)C(F)(F)F
inactive: Coprococcus comes 0.991 | Escherichia coli ED1a 1.01 | Escherichia coli IAI1 1.01 | Eubacterium rectale 0.892 | [1] 1.01 | Lactobacillus gasseri 1.01 | Lactobacillus paracasei 1.03 | Odoribacter splanchnicus 0.993 | [2] 0.913 | Parabacteroides merdae 0.97 | Roseburia intestinalis 0.96 | Streptococcus salivarius 0.942

COc1ccc(/C(=C/C(=O)N2CCOCC2)c2ccc(F)cc2)cc1OC
inactive: Coprococcus comes 1.02 | Escherichia coli ED1a 0.974 | Escherichia coli IAI1 1.01 | Eubacterium rectale 0.966 | [1] 0.955 | Lactobacillus gasseri 0.971 | Lactobacillus paracasei 0.976 | Odoribacter splanchnicus 1.06 | [2] 1.01 | Parabacteroides merdae 1.02 | Roseburia intestinalis 0.975 | Streptococcus salivarius 1.04

Oc1c(Br)cc(Br)cc1Br
inactive: Coprococcus comes 1.01 | Escherichia coli ED1a 0.945 | Escherichia coli IAI1 0.845 | Eubacterium rectale 1 | [1] 1.03 | Lactobacillus gasseri 1.13 | Lactobacillus paracasei 0.919 | Odoribacter splanchnicus 0.748 | [2] 0.934 | Parabacteroides merdae 0.991 | Roseburia intestinalis 1.08 | Streptococcus salivarius 0.959

Cc1ccccc1C(=O)Nc1cccc(OC(C)C)c1
inactive: Coprococcus comes 1.02 | Escherichia coli ED1a 0.991 | Escherichia coli IAI1 1 | Eubacterium rectale 0.953 | [1] 0.955 | Lactobacillus gasseri 1.06 | Lactobacillus paracasei 1.01 | Odoribacter splanchnicus 1.03 | [2] 1.04 | Parabacteroides merdae 0.974 | Roseburia intestinalis 1.01 | Streptococcus salivarius 0.988

O=C(NC(=O)c1c(F)cccc1F)Nc1cc(Cl)c(OC(F)(F)C(F)F)c(Cl)c1
inactive: Coprococcus comes 0.96 | Escherichia coli ED1a 0.965 | Escherichia coli IAI1 0.982 | Eubacterium rectale 0.892 | [1] 0.877 | Lactobacillus gasseri 0.986 | Lactobacillus paracasei 0.62 | Odoribacter splanchnicus 0.983 | [2] 0.994 | Parabacteroides merdae 0.992 | Roseburia intestinalis 0.977 | Streptococcus salivarius 0.962

CC1(C)OC(c2ccco2)CN1C(=O)C(Cl)Cl (stereo not drawn)
inactive: Coprococcus comes 1.03 | Escherichia coli ED1a 1.01 | Escherichia coli IAI1 0.994 | Eubacterium rectale 0.803 | [1] 0.934 | Lactobacillus gasseri 1.07 | Lactobacillus paracasei 0.976 | Odoribacter splanchnicus 1.05 | [2] 0.99 | Parabacteroides merdae 0.968 | Roseburia intestinalis 1.03 | Streptococcus salivarius 1.01

CC1(C(=O)Nc2ccc(O)c(Cl)c2Cl)CCCCC1
inactive: Coprococcus comes 0.965 | Escherichia coli ED1a 1.01 | Escherichia coli IAI1 0.991 | Eubacterium rectale 0.973 | [1] 0.915 | Lactobacillus gasseri 1.03 | Lactobacillus paracasei 0.949 | Odoribacter splanchnicus 0.907 | [2] 1.05 | Parabacteroides merdae 0.993 | Roseburia intestinalis 0.86 | Streptococcus salivarius 0.967

CCOP(=S)(OCC)Oc1cc(Cl)c(SC)cc1Cl
inactive: Coprococcus comes 1.02 | Escherichia coli ED1a 0.999 | Escherichia coli IAI1 0.977 | Eubacterium rectale 0.897 | [1] 1.03 | Lactobacillus gasseri 0.981 | Lactobacillus paracasei 0.995 | Odoribacter splanchnicus 1.12 | [2] 1.01 | Parabacteroides merdae 0.926 | Roseburia intestinalis 0.994 | Streptococcus salivarius 1.01

COc1cc(Cl)c(OC)cc1Cl
inactive: Coprococcus comes 1.04 | Escherichia coli ED1a 1.03 | Escherichia coli IAI1 1.01 | Eubacterium rectale 0.986 | [1] 0.951 | Lactobacillus gasseri 0.94 | Lactobacillus paracasei 0.94 | Odoribacter splanchnicus 1 | [2] 1.02 | Parabacteroides merdae 1.05 | Roseburia intestinalis 1.04 | Streptococcus salivarius 1.04

COP(=S)(OC)Oc1cc(Cl)c(Cl)cc1Cl
inactive: Coprococcus comes 0.979 | Escherichia coli ED1a 1 | Escherichia coli IAI1 0.971 | Eubacterium rectale 0.945 | [1] 1.06 | Lactobacillus gasseri 1 | Lactobacillus paracasei 1.02 | Odoribacter splanchnicus 0.88 | [2] 0.936 | Parabacteroides merdae 0.983 | Roseburia intestinalis 0.966 | Streptococcus salivarius 0.994

COP(=S)(OC)Oc1ccc(S(C)=O)c(C)c1 (stereo not drawn)
inactive: Coprococcus comes 1.04 | Escherichia coli ED1a 0.975 | Escherichia coli IAI1 1.04 | Eubacterium rectale 1.06 | [1] 1.02 | Lactobacillus gasseri 1.02 | Lactobacillus paracasei 1.01 | Odoribacter splanchnicus 0.979 | [2] 1.03 | Parabacteroides merdae 0.988 | Roseburia intestinalis 1.07 | Streptococcus salivarius 0.988

CCCN(CCC)N=O
inactive: Coprococcus comes 1.02 | Escherichia coli ED1a 1.03 | Escherichia coli IAI1 1 | Eubacterium rectale 0.979 | [1] 0.989 | Lactobacillus gasseri 0.956 | Lactobacillus paracasei 0.984 | Odoribacter splanchnicus 1.06 | [2] 1.11 | Parabacteroides merdae 1.03 | Roseburia intestinalis 0.988 | Streptococcus salivarius 0.967

C=C(C)[C@H]1Cc2c(ccc3c2O[C@@H]2COc4cc(OC)c(OC)cc4[C@@H]2C3=O)O1
inactive: Coprococcus comes 0.986 | Escherichia coli ED1a 1 | Escherichia coli IAI1 1.01 | Eubacterium rectale 0.973 | [1] 1.06 | Lactobacillus gasseri 0.878 | Lactobacillus paracasei 0.954 | Odoribacter splanchnicus 0.917 | [2] 0.935 | Parabacteroides merdae 0.94 | Roseburia intestinalis 0.935 | Streptococcus salivarius 1.02

COCC(=O)N(c1c(C)cccc1C)[C@@H](C)C(=O)OC
inactive: Coprococcus comes 1.04 | Escherichia coli ED1a 1.01 | Escherichia coli IAI1 1 | Eubacterium rectale 1.09 | [1] 1.1 | Lactobacillus gasseri 0.893 | Lactobacillus paracasei 1.01 | Odoribacter splanchnicus 0.996 | [2] 0.796 | Parabacteroides merdae 0.996 | Roseburia intestinalis 0.997 | Streptococcus salivarius 0.999

COc1nn(CSP(=S)(OC)OC)c(=O)s1
inactive: Coprococcus comes 1.06 | Escherichia coli ED1a 1 | Escherichia coli IAI1 1 | Eubacterium rectale 1.08 | [1] 1.01 | Lactobacillus gasseri 0.987 | Lactobacillus paracasei 1.01 | Odoribacter splanchnicus 1.08 | [2] 1 | Parabacteroides merdae 1.04 | Roseburia intestinalis 1.06 | Streptococcus salivarius 0.985

Nc1nc(N)[nH]c(=O)n1
inactive: Coprococcus comes 1.02 | Escherichia coli ED1a 1.02 | Escherichia coli IAI1 1.03 | Eubacterium rectale 0.978 | [1] 0.964 | Lactobacillus gasseri 0.982 | Lactobacillus paracasei 1.04 | Odoribacter splanchnicus 0.956 | [2] 1.05 | Parabacteroides merdae 1.01 | Roseburia intestinalis 0.981 | Streptococcus salivarius 1

COP(N)(=S)Oc1ccccc1C(=O)OC(C)C (stereo not drawn)
inactive: Coprococcus comes 1.03 | Escherichia coli ED1a 0.969 | Escherichia coli IAI1 0.982 | Eubacterium rectale 1.04 | [1] 0.97 | Lactobacillus gasseri 0.906 | Lactobacillus paracasei 0.944 | Odoribacter splanchnicus 0.898 | [2] 0.877 | Parabacteroides merdae 0.986 | Roseburia intestinalis 1.07 | Streptococcus salivarius 0.991

Cc1c(N)cccc1N
inactive: Coprococcus comes 1.01 | Escherichia coli ED1a 0.995 | Escherichia coli IAI1 0.981 | Eubacterium rectale 1.01 | [1] 1.04 | Lactobacillus gasseri 1.01 | Lactobacillus paracasei 0.991 | Odoribacter splanchnicus 0.938 | [2] 0.995 | Parabacteroides merdae 1.01 | Roseburia intestinalis 0.997 | Streptococcus salivarius 1.01

C1=Cc2cccc3cccc1c23
inactive: Coprococcus comes 1.01 | Escherichia coli ED1a 1.02 | Escherichia coli IAI1 1.01 | Eubacterium rectale 0.988 | [1] 1.02 | Lactobacillus gasseri 0.975 | Lactobacillus paracasei 1.04 | Odoribacter splanchnicus 0.99 | [2] 0.889 | Parabacteroides merdae 1.02 | Roseburia intestinalis 0.987 | Streptococcus salivarius 0.98

CC1(C)CON(Cc2ccccc2Cl)C1=O
inactive: Coprococcus comes 1.01 | Escherichia coli ED1a 0.965 | Escherichia coli IAI1 1.02 | Eubacterium rectale 1.12 | [1] 1.05 | Lactobacillus gasseri 0.837 | Lactobacillus paracasei 1.05 | Odoribacter splanchnicus 0.899 | [2] 0.838 | Parabacteroides merdae 0.985 | Roseburia intestinalis 0.896 | Streptococcus salivarius 0.87
